High-throughput results (PubChem BioAssay)
HT1080 IDH1KD tx – kills HT-1080 cells with IDH1 knockdown | HT-1080 IDH1 knockdown viability, ATP luminescence, 48 h | Potency, µM (doses to about 46.1 µM), without a hit: at the top dose activity, negative = toxicity, hits mostly cytotoxic | 2% of 360,000 active;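 further: potency means the concentration at half of the fitted maximal effect; 0% = DMSO wells and -100% = cell-free medium wells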
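Knockdown cells (IDH1KD HT-1080) received compounds 2 h after plating at 750 cells/well and were kept 48 h at 37 °C in 5% FBS RPMI. A CellTiter-Glo luminescence read gave % activity for curve fitting.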
ELG1 repair inh – inhibitors of ELG1-dependent DNA repair in HEK293T cells | HEK293T ELG1-luciferase reporter, luminescence, 16 h; DNA damage induced by 5-fluorouridine | 2.3% of 330,000 active | Potency, µM (titrated, usually from 46.1 µM), for inactives: at the top dose activity change, negative = inhibition, actives largely listed as inhibitors | AID 504467; further: potency means the concentration at half of the fitted maximal effect; nearly all actives have a fitted effect of over 55% in size
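HEK293T cells expressing luciferase-tagged ELG1 (2,000/well) received 5-Fluorouridine plus compound or DMSO for 16 hr at 37 °C. Luciferase was read by ONE-Glo luminescence after 30 min at room temperature.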
DT40 TDP1 no CPT – qHTS for Inhibitors of human tyrosyl-DNA phosphodiesterase 1 (TDP1): qHTS in cells in absence of CPT | DT40 Tdp1-/- hTDP1 cells, no CPT, ATP luminescence, 48 h | 15% of 420,000 active | Potency, µM (series often up to 46.2 µM), inactives show top-dose activity change, negative = growth inhibition, usual class: inhibitors; further: potency means the concentration at half of the fitted maximal effect; nearly all actives have a fitted effect of over 55% in size
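Chicken DT40 Tdp1-/- cells stably complemented with human TDP1 were seeded at 400 cells/well with DMSO in place of 20 nM camptothecin. After compound pinning, cells grew at least 48 hr at 37 °C; viability read by CellTiter-Glo luminescence.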
IL1B secr inh – inhibitors of inflammasome signaling (IL-1 beta secretion); THP-1 LPS/ATP IL-1B secretion, AlphaLISA, 16 h; hits give low values; activity change, % at 57.5 µM; 4.7% of 360,000 active; in the data active means activity change below about -50%; inconclusive means mostly about -30% to -49%
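THP-1 cells pretreated 1 hr with compounds (up to 57.5 uM final), then stimulated with LPS (250 ng/mL final) plus ATP (1.25 mM final); secreted IL-1B measured by AlphaLISA after 16 hr, decreased signal indicating inhibition.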
TDP1 cell CPT – growth inhibition of DT40 Tdp1-/-;hTDP1 cells with camptothecin (screen for TDP1 inhibitors); chicken DT40 Tdp1-/-;hTDP1 cells + 20 nM CPT, ATP luminescence, 48 h; 12% of 420,000 active; Potency, µM (highest dose often 46.2 µM), for inactives: at the top dose activity change, negative = growth inhibition, most hits filed as inhibitors; further: potency means the concentration at half of the fitted maximal effect; nearly all actives have a fitted effect of over 55% in size
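Chicken DT40 Tdp1-/- cells complemented with human TDP1, 400 cells/well, exposed to compounds plus 20 nM camptothecin for at least 48 h at 37 C; viability read as ATP content by CellTiter-Glo luminescence.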
HT1080NT lethal – kills 2HG-producing HT-1080-NT fibrosarcoma cells. 1.6% of 360,000 active. AID 686970. Potency, µM (top dose mostly 46.1 µM), for inactives: at the top dose activity, negative = less viability, most hits filed as cytotoxic. HT-1080-NT fibrosarcoma viability, CellTiter-Glo ATP luminescence, 48 h;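 further: NT is the 2HG producing partner of a matched IDH1 knockdown line; potency means the concentration at half of the fitted maximal effect; 0% = DMSO-treated cells and -100% = media-only wells without cells; nearly all actives have a fitted effect of over 55% in size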
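HT-1080-NT fibrosarcoma cells (2HG-overproducing), 750 cells/well in RPMI with 5% FBS, dosed after 2 h and incubated 48 h at 37C. CellTiter-Glo luminescence normalized to DMSO and no-cell wells; concentration-response curves fitted and classed.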
An asterisk follows results filed as active; i = inactive; ? = inconclusive; nt = not tested or not shown; ! = a repeat was not active. A selection: hits, their analogues and other compounds. The true share with any hit is near 19%. Unless noted, the call rests on the fitted dose curve; in most records, active means well fitted curve in the direction sought with a large enough effect; inconclusive means small, poorly fitted or top-dose-only effect, or another doubt; inactive means no such curve, though single readings can be large; an effect the other way counts as inactive or inconclusive. Unless noted, on the % scale 0 is the no-effect control and ±100 the full control effect.

SMILES	HT1080 IDH1KD tx	ELG1 repair inh	DT40 TDP1 no CPT	IL1B secr inh	TDP1 cell CPT	HT1080NT lethal
CCc1ccccc1OCC(=O)Nc1cc(S(=O)(=O)N2CCOCC2)ccc1N1CCCCC1	-19%	?	7.3µM*	-26	23µM*	?
COc1ccc2c(c1OC)C(=O)O[C@H]2C1c2c(cc3c(c2OC)OCO3)CCN1C (some centres undefined)	nt	nt	?	nt	16µM*!	nt
CC(NC(=O)/C(C#N)=C/c1ccc(Cl)c([N+](=O)[O-])c1)c1ccccc1 (centres undefined)	?	?	3.7µM*	-98*	3.7µM*	?
O=C(N/N=C/c1ccco1)c1cc(-c2cccc(Br)c2)nc2ccccc12	?	?	5.8µM*	-10	?	?
CCOC(=O)NNc1ccc2nonc2c1[N+](=O)[O-]	?	?	2.9µM*	-77*	6.5µM*	?
CC(C)CC1C(C#N)=C(N)OC2=C1C(=O)CC(c1ccccc1)C2 (centres undefined)	-2%	-5%	1%	?	-9%	0%
CNC(=O)c1nc(C)c(C2(C)CC(c3cccc([N+](=O)[O-])c3)=NO2)s1 (centres undefined)	-1%	8%	-14%	-7	-12%	-3%
CCn1nc(C)c(CNC(=O)CCc2nnc(-c3ccc(C(C)=O)s3)o2)c1C	10%	-11%	-25%	47	2%	0%
Cc1cccc(N2CC(C(=O)Nc3ccc4c(c3)OCCO4)CC2=O)c1C (centres undefined)	18%	?	-20%	-6	-13%	-1%
O=[N+]([O-])c1cccc(CSc2nnc(Cc3ccccc3)n2-c2ccc(F)cc2)c1	-28%	-15%	?	3	18µM*	-19%
CC(C)=CCC/C(C)=C/CNC(=O)C[C@H]1C[C@H](C(=O)N2CCCCC2)[C@@]2(C)c3[nH]c4cc(CCC(=O)N(C)C)ccc4c3CCN2C1=O	-21%	?	15µM*	-68*	7.3µM*	-2%
COc1cc(C(=O)O/N=C(\N)c2ccccn2)cc(OC)c1OC	18%	?	?	-28	?	9%
Cc1cc(C)cc(NS(=O)(=O)c2ccc3[nH]cc(C(=O)N4CCc5ccccc54)c(=O)c3c2)c1	23µM*	-23%	?	0	?	23µM*
Cc1cc(O)ccc1Nc1nc2ccccc2nc1Nc1ccc(O)cc1C	-8%	-22%	5.2µM*	-7	8.2µM*	1%
CCc1nc2c(OCC3COc4ccccc4O3)cccn2c1N(C)C(=O)c1cccs1 (centres undefined)	15%	nt	?	-14	?	-13%
Oc1ccccc1Nc1nc(NCc2ccco2)c2ccccc2n1	-6%	?	21µM*	-63*	16µM*	-13%
CC(C)CCN1CCN(CCCn2cccn2)CC1CCO (centres undefined)	4%	6%	20%	-1	0%	1%
Cc1ccc(O)c(C(=O)CC(=O)c2ccc(Cl)cc2)c1	?	?	5.8µM*	0	7.3µM*	?
CCc1ccc(NC(=O)C(=O)NCCOc2ccccc2Cl)cc1	-27%	8%	23µM*	15	16µM*	?
COc1ccc(Br)cc1Cn1nnc(C(=O)Nc2ccc(C)cc2C)c1N	nt	nt	?	nt	-3%	nt
O=c1c(-c2ccco2)[n+]([O-])c2ccccc2n1OCc1ccccc1	5%	?	12µM*	-21	12µM*	7%
CN(C)c1cccc(C(=O)NCCCSc2ccccc2)c1	-1%	?	-4%	-16	?	-1%
O=C(N/N=C\C=C\c1ccc([N+](=O)[O-])o1)c1cccs1	13µM*	-2%	3.3µM*	?	4.1µM*	?
CCN(CC)CCCNC(=O)Cc1ccc(NC(=O)N2CCCCc3ccccc32)cc1	nt	nt	-18%	nt	-19%	nt
O=C1CN(C(=O)COC(=O)CCc2ccccc2O)c2ccccc2N1	-2%	8%	-5%	-4	-11%	-2%
SMILES	HT1080 IDH1KD tx	ELG1 repair inh	DT40 TDP1 no CPT	IL1B secr inh	TDP1 cell CPT	HT1080NT lethal
O=C(N/N=C/C(Cl)=C/c1ccccc1)c1ccco1	-18%	?	?	0	?	-6%
Cc1cccc(N2CCN(C(=O)c3ccncc3)CC2)c1C	13µM*	?	21µM*	60	21µM*	9.2µM*
O=C(c1c[nH]c(C(=O)C(Cl)(Cl)Cl)c1)c1c(F)cccc1F	-25%	-1%	21µM*	-99*	?	?
CCc1cccc(NC(=O)c2nc(-c3ccncc3)no2)c1	nt	nt	-19%	nt	?	nt
CCOC(=O)Nc1cccc(NC(=O)c2cc(OC)cc(OC)c2)c1	7%	15µM*	?	-20	?	-5%
COCC1CCCCN1C(=O)C1CCN(c2nc(-c3ccccc3)nc3c2CCC3)CC1 (centres undefined)	-6%	?	15µM*	-24	18µM*	-15%
COc1ccc(/C=C/CN2CCCC(C(=O)c3ccc(OC)c(F)c3)C2)cc1 (centres undefined)	-19%	-12%	?	-93*	?	-15%
O=C1CC(c2nnc(Cc3ccc(F)cc3)o2)CN1c1ccccc1 (centres undefined)	nt	nt	-3%	nt	6%	nt
CCOc1ccc(C2c3c(oc4ccc(C)cc4c3=O)C(=O)N2CCCN(C)C)cc1OC (centres undefined)	nt	nt	?	nt	-10%	nt
CC(C)Oc1ccc(S(=O)(=O)N2CCOCC2)cc1NC(=O)C1CCC1	-4%	3%	-5%	-2	-2%	-9%
CC(C)OCCCNC(=O)CN1C(=O)c2cccnc2Sc2ccccc21	nt	nt	-14%	nt	-16%	nt
Cc1ccc(-c2nnc(-c3ccc4ccccc4c3)o2)cc1	9.2µM*	nt	?	-9	?	?
COc1cccc(NC(=O)c2ccccc2N2C(=O)C3C4C=CC(C4)C3C2=O)c1 (centres undefined)	-17%	?	-17%	-17	-2%	-7%
CCCN1CNc2c(c(=O)[nH]c(=S)n2CCc2c(Cl)cccc2Cl)C1	-10%	nt	13µM*	nt	16µM*	-4%
CC(=O)c1cccc(NC(=O)/C=C/c2ccc([N+](=O)[O-])s2)c1	?	?	1.5µM*	-104*	1.3µM*	?
Cc1ccc(S(=O)(=O)N2C3CCCCC3O[C@H]2CC(=O)c2cccc3ccccc23)cc1 (some centres undefined)	-26%	nt	?	0	?	-1%
